# Columns and labels:
# Parameters in all cases: species or system human, MV4-11 + K-562 + COLO205 + SK-N-BE2 + OVCAR-8
# CIT = settings: read-out: apparent Kd; compound concentrations:100 nM and 1000 nM (sheet 'Samples'); n = 1
# CSNK1A1 = settings: read-out: apparent Kd; compound concentrations:100 nM and 1000 nM (sheet 'Samples'); n = 1
# CSNK1D = settings: read-out: apparent Kd; compound concentrations:100 nM and 1000 nM (sheet 'Samples'); n = 1
# CSNK1E = settings: read-out: apparent Kd; compound concentrations:100 nM and 1000 nM (sheet 'Samples'); n = 1
# MAPK14 = settings: read-out: apparent Kd; compound concentrations: 100 nM and 1000 nM (sheet 'Samples'), CATDS: 6.0932890746218903E-2; n = 1
# MAPK9 = settings: read-out: apparent Kd; compound concentrations:100 nM and 1000 nM (sheet 'Samples'); n = 1
# MAPKAPK2 = settings: read-out: apparent Kd; compound concentrations:100 nM and 1000 nM (sheet 'Samples'); n = 1
# PIK3CD = settings: read-out: apparent Kd; compound concentrations:100 nM and 1000 nM (sheet 'Samples'); n = 1
# PKN3 = settings: read-out: apparent Kd; compound concentrations:100 nM and 1000 nM (sheet 'Samples'); n = 1
# PRKX = settings: read-out: apparent Kd; compound concentrations:100 nM and 1000 nM (sheet 'Samples'); n = 1
# PSMC3 = settings: read-out: apparent Kd; compound concentrations:100 nM and 1000 nM (sheet 'Samples'); n = 1
# RIPK2 = settings: read-out: apparent Kd; compound concentrations:100 nM and 1000 nM (sheet 'Samples'); n = 1
# SIK3 = settings: read-out: apparent Kd; compound concentrations:100 nM and 1000 nM (sheet 'Samples'); n = 1
# TGFBR2 = settings: read-out: apparent Kd; compound concentrations:100 nM and 1000 nM (sheet 'Samples'); n = 1
# CDK6 = settings: read-out: apparent Kd; compound concentrations: 100 nM and 1000 nM (sheet 'Samples'), CATDS: 0.35534490355550902; n = 1
# EGFR = settings: read-out: apparent Kd; compound concentrations: 100 nM and 1000 nM (sheet 'Samples'), CATDS: 0.84328926118449798; n = 1
# CLK1 = settings: read-out: apparent Kd; compound concentrations:100 nM and 1000 nM (sheet 'Samples'); n = 1
# CLK4 = settings: read-out: apparent Kd; compound concentrations:100 nM and 1000 nM (sheet 'Samples'); n = 1
# DYRK1A = settings: read-out: apparent Kd; compound concentrations:100 nM and 1000 nM (sheet 'Samples'); n = 1
# MAP3K5 = settings: read-out: apparent Kd; compound concentrations:100 nM and 1000 nM (sheet 'Samples'); n = 1
# MAP3K6 = settings: read-out: apparent Kd; compound concentrations:100 nM and 1000 nM (sheet 'Samples'); n = 1
# NUAK1 = settings: read-out: apparent Kd; compound concentrations:100 nM and 1000 nM (sheet 'Samples'); n = 1
# NUAK2 = settings: read-out: apparent Kd; compound concentrations:100 nM and 1000 nM (sheet 'Samples'); n = 1
# PDGFRB = settings: read-out: apparent Kd; compound concentrations:100 nM and 1000 nM (sheet 'Samples'); n = 1
# PI4KB = settings: read-out: apparent Kd; compound concentrations:100 nM and 1000 nM (sheet 'Samples'); n = 1
# PKN2 = settings: read-out: apparent Kd; compound concentrations:100 nM and 1000 nM (sheet 'Samples'); n = 1
# PRKD2 = settings: read-out: apparent Kd; compound concentrations:100 nM and 1000 nM (sheet 'Samples'); n = 1
# PRKD3 = settings: read-out: apparent Kd; compound concentrations:100 nM and 1000 nM (sheet 'Samples'); n = 1
# RPS6KA1 = settings: read-out: apparent Kd; compound concentrations:100 nM and 1000 nM (sheet 'Samples'); n = 1
# RPS6KA6 = settings: read-out: apparent Kd; compound concentrations:100 nM and 1000 nM (sheet 'Samples'); n = 1
# RPS6KB1 = settings: read-out: apparent Kd; compound concentrations:100 nM and 1000 nM (sheet 'Samples'); n = 1
# CDK7 = settings: read-out: apparent Kd; compound concentrations: 100 nM and 1000 nM (sheet 'Samples'), CATDS: 0.117624966951351; n = 1
# ERCC2 = settings: read-out: apparent Kd; compound concentrations: 100 nM and 1000 nM (sheet 'Samples'), CATDS: 0.117960560736162; n = 1
# FER = settings: read-out: apparent Kd; compound concentrations: 100 nM and 1000 nM (sheet 'Samples'), CATDS: 0.13650868273140601; n = 1
# GAK = settings: read-out: apparent Kd; compound concentrations: 100 nM and 1000 nM (sheet 'Samples'), CATDS: 0.12538076296612899; n = 1
# PIK3CA = settings: read-out: apparent Kd; compound concentrations: 100 nM and 1000 nM (sheet 'Samples'), CATDS: 0.31694320747902399; n = 1
# TNK1 = settings: read-out: apparent Kd; compound concentrations: 100 nM and 1000 nM (sheet 'Samples'), CATDS: 0.145879794624587; n = 1
# TNK2 = settings: read-out: apparent Kd; compound concentrations: 100 nM and 1000 nM (sheet 'Samples'), CATDS: 0.149039092060825; n = 1
smiles,measurement,setting,value
Fc1ccc(-c2nc[nH]c2-c2ccncc2)cc1 [SB-217360],potency estimated from few doses,CIT,926 nM
same,potency estimated from few doses,CSNK1A1,98 nM
same,potency estimated from few doses,CSNK1D,40.5 nM
same,potency estimated from few doses,CSNK1E,623 nM
same,potency estimated from few doses,MAPK14,445 nM
same,potency estimated from few doses,MAPK9,526 nM
same,potency estimated from few doses,MAPKAPK2,83.8 nM
same,potency estimated from few doses,PIK3CD,114 nM
same,potency estimated from few doses,PKN3,212 nM
same,potency estimated from few doses,PRKX,77.5 nM
same,potency estimated from few doses,PSMC3,1190 nM
same,potency estimated from few doses,RIPK2,99.5 nM
same,potency estimated from few doses,SIK3,1440 nM
same,potency estimated from few doses,TGFBR2,1140 nM
CNC(=O)c1cccc(C#Cc2cncnc2Nc2ccc(OCc3cccc(F)c3)c(Cl)c2)c1 [GW772405X],potency estimated from few doses,CDK6,1780 nM
same,potency estimated from few doses,EGFR,182 nM
C[C@@H]1CCNC(=O)c2cc3ccc(C(=O)Nc4nc5ccccc5n4CCCN(C)C)cc3n21 [BI00645435],potency estimated from few doses,CLK1,941 nM
same,potency estimated from few doses,CLK4,931 nM
same,potency estimated from few doses,CSNK1A1,1000 nM
same,potency estimated from few doses,DYRK1A,2100 nM
same,potency estimated from few doses,MAP3K5,2300 nM
same,potency estimated from few doses,MAP3K6,1700 nM
same,potency estimated from few doses,NUAK1,110 nM
same,potency estimated from few doses,NUAK2,383 nM
same,potency estimated from few doses,PDGFRB,1670 nM
same,potency estimated from few doses,PI4KB,581 nM
same,potency estimated from few doses,PKN2,1760 nM
same,potency estimated from few doses,PRKD2,731 nM
same,potency estimated from few doses,PRKD3,1480 nM
same,potency estimated from few doses,RPS6KA1,529 nM
same,potency estimated from few doses,RPS6KA6,5.39 nM
same,potency estimated from few doses,RPS6KB1,106 nM
Nc1c(C(=O)c2cccc(C(O)CO)c2)cnn1-c1ccc(F)cc1 (stereo not drawn) [RO3200567-000],potency estimated from few doses,CDK7,1730 nM
same,potency estimated from few doses,ERCC2,1710 nM
same,potency estimated from few doses,FER,1200 nM
same,potency estimated from few doses,GAK,1460 nM
same,potency estimated from few doses,PIK3CA,285 nM
same,potency estimated from few doses,TNK1,1040 nM
same,potency estimated from few doses,TNK2,993 nM

# — article PMC11062922 (Nature Chemical Biology, 2023)
